According to ChEMBL document CHEMBL3988442, “University of Dundee, Small-Polar-MMV Screening Library” (2021):
For some assays here: Measured potencies and affinities stand elsewhere.

Key:
Set-up in all cases: scale not given: direction of the effect not stated beside the values
[1] = target: Protein translocase subunit SecA (Escherichia coli (strain K12)) (UniProt P10408); experiment: Assay to Identify E. coli SecA ATPase Inhibitors; assay type: functional; conditions: 30 µM
[2] = target: T1, Ubiquitin-activating enzyme e1, putative (Leishmania donovani (strain BPK282A1)) (UniProt E9BSI1); experiment: Leishmania donovani Ubiquitin Activating Enzyme (LdE1); assay type: functional; conditions: 30 µM
T1 sequence (whole entry): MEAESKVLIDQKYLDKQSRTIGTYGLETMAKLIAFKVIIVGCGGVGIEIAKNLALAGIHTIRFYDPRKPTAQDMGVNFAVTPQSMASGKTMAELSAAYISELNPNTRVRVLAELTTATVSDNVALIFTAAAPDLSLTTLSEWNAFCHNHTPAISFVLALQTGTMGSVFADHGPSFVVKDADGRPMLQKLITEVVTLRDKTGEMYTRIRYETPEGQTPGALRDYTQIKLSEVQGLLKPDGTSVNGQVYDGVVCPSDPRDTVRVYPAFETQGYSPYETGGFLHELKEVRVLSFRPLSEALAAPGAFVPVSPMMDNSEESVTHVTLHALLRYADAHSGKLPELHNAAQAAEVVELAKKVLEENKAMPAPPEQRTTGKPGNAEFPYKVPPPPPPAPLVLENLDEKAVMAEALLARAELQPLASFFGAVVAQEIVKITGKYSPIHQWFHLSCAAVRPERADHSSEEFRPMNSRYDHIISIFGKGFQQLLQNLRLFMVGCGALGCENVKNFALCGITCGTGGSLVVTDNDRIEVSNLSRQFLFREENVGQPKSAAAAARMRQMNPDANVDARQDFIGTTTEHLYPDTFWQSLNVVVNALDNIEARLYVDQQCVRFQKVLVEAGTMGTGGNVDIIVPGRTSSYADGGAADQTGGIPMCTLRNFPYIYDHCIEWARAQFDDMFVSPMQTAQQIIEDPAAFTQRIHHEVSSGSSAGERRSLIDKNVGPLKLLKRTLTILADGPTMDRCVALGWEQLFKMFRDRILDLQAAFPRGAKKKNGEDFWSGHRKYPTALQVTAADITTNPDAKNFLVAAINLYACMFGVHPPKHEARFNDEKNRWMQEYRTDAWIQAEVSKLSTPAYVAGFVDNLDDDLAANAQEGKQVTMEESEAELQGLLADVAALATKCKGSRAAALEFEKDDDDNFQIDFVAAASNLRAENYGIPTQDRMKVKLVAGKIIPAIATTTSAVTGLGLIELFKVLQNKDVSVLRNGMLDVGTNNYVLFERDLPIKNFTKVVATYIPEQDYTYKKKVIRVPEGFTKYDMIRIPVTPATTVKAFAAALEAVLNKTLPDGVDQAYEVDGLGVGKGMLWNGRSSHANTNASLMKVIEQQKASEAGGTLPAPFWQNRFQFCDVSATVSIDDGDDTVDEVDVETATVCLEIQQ

[3] = target: AMP-activated protein kinase, AMPK (Homo sapiens) (UniProt P54646+O43741+P54619+Q9UGJ0+Q9Y478+Q13131+Q9UGI9); experiment: AMP-dependent Kinase enzyme assay. An in vitro enzyme assay that detects ADP turnover that is directly proportional to AMPK activity. This uses naive AMPK that is activated during the assay with MK-8722; assay type: functional; conditions: 30 µM
[4] = target: Sialic acid-binding Ig-like lectin 9 (Homo sapiens) (UniProt Q9Y336); experiment: Hs-Siglec9 ALPHAscreen SOP 20170721; conditions: 10 µM
Chain of Sialic acid-binding Ig-like lectin 9 (Homo sapiens) (Q9Y336 whole entry): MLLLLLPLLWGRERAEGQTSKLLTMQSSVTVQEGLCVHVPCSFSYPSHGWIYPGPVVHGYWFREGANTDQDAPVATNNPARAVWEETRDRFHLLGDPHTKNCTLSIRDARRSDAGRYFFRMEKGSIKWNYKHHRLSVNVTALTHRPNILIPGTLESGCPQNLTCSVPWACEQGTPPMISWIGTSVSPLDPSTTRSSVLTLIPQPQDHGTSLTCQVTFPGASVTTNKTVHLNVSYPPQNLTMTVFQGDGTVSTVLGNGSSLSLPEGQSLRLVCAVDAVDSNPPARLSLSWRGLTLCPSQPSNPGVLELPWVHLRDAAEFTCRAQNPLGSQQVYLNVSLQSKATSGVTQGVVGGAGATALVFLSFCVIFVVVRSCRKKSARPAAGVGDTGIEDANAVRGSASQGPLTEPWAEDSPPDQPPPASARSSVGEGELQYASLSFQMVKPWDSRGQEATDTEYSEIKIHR

[5] = tested on: Trypanosoma cruzi; experiment: Trypanosoma cruzi phosphomannomutase and mannose-1-phosphate guanylyltransferase assay; assay type: functional; conditions: 10 µM
[6] = target: T2, Arginase-2, mitochondrial (Homo sapiens) (UniProt P78540); experiment: in vitro enzyme assay to detect the production of urea directly proportional to the activity of Arginase II; assay type: functional; conditions: 33.3 µM; further: in the data most compounds retested in dose-response had high values
T2 sequence (whole entry): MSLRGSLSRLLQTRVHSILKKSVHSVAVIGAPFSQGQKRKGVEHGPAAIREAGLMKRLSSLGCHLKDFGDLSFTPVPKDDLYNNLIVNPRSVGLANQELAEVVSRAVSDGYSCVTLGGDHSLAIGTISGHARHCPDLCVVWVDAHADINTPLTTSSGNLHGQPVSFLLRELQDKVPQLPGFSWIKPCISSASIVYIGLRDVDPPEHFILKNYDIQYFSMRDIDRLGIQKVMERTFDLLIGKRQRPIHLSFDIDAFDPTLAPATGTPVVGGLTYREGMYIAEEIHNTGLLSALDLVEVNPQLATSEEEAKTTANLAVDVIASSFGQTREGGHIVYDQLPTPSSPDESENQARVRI

[7] = target: T3, Proteasome subunit beta (Trypanosoma cruzi) (UniProt O96673); experiment: Trypanosoma cruzi proteasome chymotrypsin-like activity (TcProtChymo) assay.; further: in the data most compounds retested in dose-response had high values; assay type: functional; conditions: 9.37 µM
T3 sequence (whole entry): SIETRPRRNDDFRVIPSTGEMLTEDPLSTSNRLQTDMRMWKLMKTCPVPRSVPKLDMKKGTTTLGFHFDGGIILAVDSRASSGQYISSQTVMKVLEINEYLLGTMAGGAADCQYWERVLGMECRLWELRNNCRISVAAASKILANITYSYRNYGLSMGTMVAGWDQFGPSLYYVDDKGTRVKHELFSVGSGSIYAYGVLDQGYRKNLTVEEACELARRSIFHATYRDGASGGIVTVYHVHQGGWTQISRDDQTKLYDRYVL

[8] = species on record: Homo sapiens; experiment: To identify inhibition of the IFN signalling (Jak-Stat) pathway via expression of an eGFP reporter gene under the control of an IFN-stimulated response element (ISRE) containing MxA promoter.; assay type: functional; conditions: 30 µM
[9] = target: T4, Tyrosyl-tRNA synthetase, putative (Trypanosoma cruzi (strain CL Brener)) (UniProt Q4DSP6); experiment: Trypanosoma cruzi tyrosyl tRNA synthetase (TcYRS) _High Tyrosine SOP; assay type: functional; conditions: 30 µM; further: in the data most compounds retested in dose-response had high values
T4 sequence (whole entry): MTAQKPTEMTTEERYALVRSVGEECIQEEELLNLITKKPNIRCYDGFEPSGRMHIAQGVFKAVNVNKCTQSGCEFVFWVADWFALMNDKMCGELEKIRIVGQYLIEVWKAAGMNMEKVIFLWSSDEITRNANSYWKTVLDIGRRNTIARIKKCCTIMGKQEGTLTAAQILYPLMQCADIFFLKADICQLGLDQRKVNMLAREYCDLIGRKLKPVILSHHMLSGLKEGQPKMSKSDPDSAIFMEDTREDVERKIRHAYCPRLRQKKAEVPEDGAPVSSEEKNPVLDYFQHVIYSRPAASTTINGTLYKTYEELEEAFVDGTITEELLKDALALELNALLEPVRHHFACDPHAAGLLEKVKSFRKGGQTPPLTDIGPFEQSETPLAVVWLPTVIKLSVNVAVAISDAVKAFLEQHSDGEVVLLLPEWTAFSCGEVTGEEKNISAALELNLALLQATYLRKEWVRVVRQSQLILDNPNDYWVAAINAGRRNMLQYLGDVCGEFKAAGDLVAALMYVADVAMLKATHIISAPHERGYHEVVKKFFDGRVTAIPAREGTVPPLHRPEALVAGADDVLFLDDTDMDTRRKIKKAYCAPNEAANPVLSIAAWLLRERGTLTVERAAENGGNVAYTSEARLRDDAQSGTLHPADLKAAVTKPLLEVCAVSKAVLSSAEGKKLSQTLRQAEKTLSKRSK

[10] = target: T4, Tyrosyl-tRNA synthetase, putative (Trypanosoma cruzi (strain CL Brener)); experiment: Trypanosoma cruzi tyrosyl tRNA synthetase (TcYRS) SOP; assay type: functional; conditions: 30 µM
[11] = target: Chromo domain-containing protein 1 (Saccharomyces cerevisiae (strain ATCC 204508 / S288c) (Baker's yeast)) (UniProt P32657); experiment: ScCHD-1 Enzyme Inhibition Assay; assay type: functional; conditions: 30 µM; further: in the data most compounds retested in dose-response had high values
Chain of Chromo domain-containing protein 1 (Saccharomyces cerevisiae (strain ATCC 204508 / S288c) (Baker's yeast)) (P32657 whole entry, the tested form may be a part): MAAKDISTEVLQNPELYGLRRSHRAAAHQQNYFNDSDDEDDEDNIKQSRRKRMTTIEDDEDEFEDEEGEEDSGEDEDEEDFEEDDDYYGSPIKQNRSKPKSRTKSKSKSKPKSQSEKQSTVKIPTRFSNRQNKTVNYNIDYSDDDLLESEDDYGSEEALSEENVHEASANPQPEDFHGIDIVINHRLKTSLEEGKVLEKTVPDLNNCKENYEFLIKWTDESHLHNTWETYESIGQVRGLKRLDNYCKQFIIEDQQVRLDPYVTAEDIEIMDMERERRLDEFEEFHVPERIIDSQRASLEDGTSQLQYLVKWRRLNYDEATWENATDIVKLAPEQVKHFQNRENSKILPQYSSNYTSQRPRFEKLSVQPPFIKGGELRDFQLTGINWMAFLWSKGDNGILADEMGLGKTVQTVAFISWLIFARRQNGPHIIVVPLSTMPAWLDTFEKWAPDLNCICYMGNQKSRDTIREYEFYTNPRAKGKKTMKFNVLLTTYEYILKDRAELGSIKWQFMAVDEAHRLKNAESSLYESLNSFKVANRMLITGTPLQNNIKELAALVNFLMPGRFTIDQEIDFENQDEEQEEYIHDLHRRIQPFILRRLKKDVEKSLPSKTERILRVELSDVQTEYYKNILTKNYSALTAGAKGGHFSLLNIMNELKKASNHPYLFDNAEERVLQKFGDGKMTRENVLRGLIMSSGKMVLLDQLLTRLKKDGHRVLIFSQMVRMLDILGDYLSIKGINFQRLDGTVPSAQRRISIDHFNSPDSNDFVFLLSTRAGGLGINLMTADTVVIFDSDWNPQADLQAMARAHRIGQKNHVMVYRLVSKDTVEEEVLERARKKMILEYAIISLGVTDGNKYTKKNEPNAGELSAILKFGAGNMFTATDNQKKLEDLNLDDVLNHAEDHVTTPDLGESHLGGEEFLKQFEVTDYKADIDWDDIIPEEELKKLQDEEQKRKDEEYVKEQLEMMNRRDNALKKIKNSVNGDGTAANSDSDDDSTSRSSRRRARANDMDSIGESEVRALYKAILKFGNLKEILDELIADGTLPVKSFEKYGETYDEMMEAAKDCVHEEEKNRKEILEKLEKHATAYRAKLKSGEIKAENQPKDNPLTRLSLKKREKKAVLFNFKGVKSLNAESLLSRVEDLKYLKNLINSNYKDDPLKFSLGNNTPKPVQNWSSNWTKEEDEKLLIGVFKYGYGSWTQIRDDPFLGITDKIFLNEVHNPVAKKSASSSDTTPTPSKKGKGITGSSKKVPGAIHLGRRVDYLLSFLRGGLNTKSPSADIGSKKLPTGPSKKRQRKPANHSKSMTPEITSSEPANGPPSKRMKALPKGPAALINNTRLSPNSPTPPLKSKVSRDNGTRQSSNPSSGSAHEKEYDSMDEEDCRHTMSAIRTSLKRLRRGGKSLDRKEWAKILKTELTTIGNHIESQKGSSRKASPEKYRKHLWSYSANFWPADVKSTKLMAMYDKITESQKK

Chain of Protein translocase subunit SecA (Escherichia coli (strain K12)) (P10408 whole entry): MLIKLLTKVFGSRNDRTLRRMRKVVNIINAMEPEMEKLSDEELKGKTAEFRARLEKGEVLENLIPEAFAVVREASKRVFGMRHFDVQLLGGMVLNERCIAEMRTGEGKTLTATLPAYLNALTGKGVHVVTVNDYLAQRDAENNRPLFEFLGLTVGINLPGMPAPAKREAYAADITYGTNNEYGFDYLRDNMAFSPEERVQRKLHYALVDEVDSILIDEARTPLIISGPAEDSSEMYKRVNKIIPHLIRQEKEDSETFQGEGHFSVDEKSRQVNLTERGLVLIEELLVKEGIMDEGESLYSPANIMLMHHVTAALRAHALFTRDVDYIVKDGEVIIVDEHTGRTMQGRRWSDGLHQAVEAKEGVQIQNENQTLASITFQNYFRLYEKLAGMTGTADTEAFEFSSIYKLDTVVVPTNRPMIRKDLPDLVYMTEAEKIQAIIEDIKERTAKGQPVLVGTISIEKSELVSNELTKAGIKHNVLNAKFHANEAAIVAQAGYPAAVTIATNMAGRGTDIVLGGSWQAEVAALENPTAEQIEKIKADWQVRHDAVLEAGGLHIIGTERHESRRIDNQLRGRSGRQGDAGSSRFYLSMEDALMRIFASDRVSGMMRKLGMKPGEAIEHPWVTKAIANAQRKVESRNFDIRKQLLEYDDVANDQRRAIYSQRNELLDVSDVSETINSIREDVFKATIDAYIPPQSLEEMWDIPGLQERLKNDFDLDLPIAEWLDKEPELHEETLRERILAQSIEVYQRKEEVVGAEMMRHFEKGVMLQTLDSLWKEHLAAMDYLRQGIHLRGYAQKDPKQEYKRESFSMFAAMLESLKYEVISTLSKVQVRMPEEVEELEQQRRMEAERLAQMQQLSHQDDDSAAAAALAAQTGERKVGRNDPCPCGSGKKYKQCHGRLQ

SMILES	Percent Effect [1] [%]	Percent Effect [2] [%]	Percent Effect [3] [%]	Percent Effect [4] [%]	Percent Effect [5] [%]	Percent Effect [6] [%]	Percent Effect [7] [%]	Percent Effect [8] [%]	Percent Effect [9] [%]	Percent Effect [10] [%]	Percent Effect [11] [%]
CC(C)Oc1ncccc1CNC(=O)c1cc[nH]n1	-3.9	8.11	0.642	2.46	-3.3	-0.802	-0.18	3.02	2.46	6.17	-2.93
Cc1cnn(C2CCCN(C(=O)c3ccnc(N(C)C)c3)C2)c1 (stereo unspecified)	-0.378	19	-4.04	-2.57	-1.54	0.645	10.3	19.4	1.04	5.06	-31.1
CN(C)c1ncc(CN2CCC(c3nnsc3S(C)(=O)=O)CC2)cn1	-2.31	-1.35	11.6	-0.17	-3.36	0.232	4.37	12.1	3.23	1.3	-9.61
O=S(=O)(Nc1cnn(C2CCOCC2)c1)c1c(F)cccc1F	1.19	-2.6	-13.6	5.79	-2.66	-1.94	10.4	5.2	2.12	1.28	-4.35
CC(C)(CNC(=O)OC(C)(C)C)NC(=O)C1CC(=O)N(C2CC2)C1 (stereo unspecified)	-7.68	-2.7	-1.58	-8.17	-8.11	-1.24	7.3	20.6	-2.15	3.7	-4.06
COc1ccc(C(=O)N2CCCC(CNS(C)(=O)=O)C2)cc1F (stereo unspecified)	-4.66	8.11	-5.72	6.16	-3.3	2.4	0.18	6.39	5.42	16.1	-6.29
CCCc1n[nH]c(C2CN(C(=O)C3=COCCC3)CCO2)n1 (stereo unspecified)	-3.49	2.63	-0.787	5.25	2.52	1.44	-2.96	2.6	2.46	1.24	10.7
CN1CCN(C[C@@H]2OC[C@H]3CN(Cc4ccsc4)CC[C@H]32)CC1	-2.51	0	1.23	-2.48	6.95	-43.2	5.81	-3.23	3.12	0	-4.8
CC(C)N(C)Cc1cnc2n1CCN(C(=O)NC1CCCC1)C2	-1.5	0	9.85	-1.01	-7.09	3.96	13.7	7.83	1.06	1.28	0.39
COc1cccc(CCNC(=O)CN2CCN(C)CC2C)c1 (stereo unspecified)	-1.66	0	-4.34	-5.98	-4.92	3.51	14.5	18.7	4.95	15.8	-5.6
CC(C)n1ccnc1CN1CCCN(C(=O)CC2C=CCC2)CC1 (stereo unspecified)	-5.72	-1.27	12.6	-5.19	-3.18	-6.67	17.8	9.57	-2.08	-5.06	-12.8
O=c1cc(CN2CCCC(CCc3c(F)cccc3F)C2)[nH]c(=O)[nH]1 (stereo unspecified)	1.76	10.8	-7.22	1.61	4.25	14.3	16.7	25	10.1	19.5	-4.32
c1cnc(N2CCC3(COCc4cnc(-c5cccnc5)nc43)C2)nc1 (stereo unspecified)	-3.71	-2.7	12.2	-3.8	-1.86	-5.41	1.11	3.84	-1.08	-10.3	-4.41
Cc1cnc(CN(C)C2CCN(CCc3ccccn3)CC2)cn1	-1.96	13.5	-8.24	-5.72	5.48	-3.88	14.5	13.7	7.92	15.8	-6.34
CC(=O)Nc1ccc(-n2ccc3nc(N4CCCC4)ncc3c2=O)cc1	-3.46	-9.33	1.45	1.82	-2.36	0.88	3.14	-5.51	1.06	-7.69	3.54
NC(=O)C(CNC(=O)COCC(F)(F)F)Cc1ccc(F)cc1 (stereo unspecified)	-3.66	5.26	9.48	-1.54	0.292	-5.92	13.1	-19.6	2.13	15.6	-4.87
